Measured values: PubChem BioAssay AID651871 (Sanford-Burnham Center for Chemical Genomics, 2012)

Test system: HL-1
Assay: cardiomyocyte survival under oxidative or metabolic stress – cell-based, panel, H9c2 and HL-1, ATP luminescence, set 2, SAR follow-up (AID 651871);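 also: cells exposed to stressor for 2 h before ATP readout; reference of the scale not given here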
Conditions: H9c2/HL-1 cardiomyocytes, 2-deoxyglucose stress, with 2-deoxyglucose, run 4, at 19.8 µM (top of the series)

COc1ccc2c(c1OC)C(=O)N1c3ccccc3C(=O)N(Cc3cccc(Cl)c3Cl)C21 (stereo unspecified) was tested, and the activity (protection/inhibition) was 48.1%.
